Reference: PubChem BioAssay AID1159580 (chemical genetic matrix, 2015)
Several values for one entry are separate records, joined by “and”; a condition that tells them apart may be missing. Identical values can stand only once. About 2,000 (36%) of roughly 5,500 compounds were called active. Inconclusive results (about 18%) are left out. Cut-off read from the data, not from the text of the source: active = normalized growth mostly below about 0.91 (no sharp cut-off); inconclusive = no clear call, values can overlap the other calls; inactive = mostly above about 0.92. The list shows a part of the results.

Assay: chemical genetic growth profiling, strain panel (AID 1159580);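 note: tested at 20 µM; growth read once vehicle control cultures reached saturation at 30 °C; 1 = growth at the plate median or of vehicle wells; lower values mean less growth of the strain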
Details: S. cerevisiae deletion strains, growth OD

Measured: normalized growth

CC(Cc1cccc(C(F)(F)F)c1)NCCOC(=O)c1ccccc1 (configuration not stated)
0.833 (active) and 0.974 (inactive): locus YHR030C, strain SLT2, stronger effect = lower value
active: locus YAL021C, strain ccr4, stronger effect = lower value 0.853 | locus YAL026C, strain drs2, stronger effect = lower value 0.582 | locus YBR021W, strain FUR4, stronger effect = lower value 0.513 | locus YDR069C, strain doa4, stronger effect = lower value 0.845 | locus YDR388W, stronger effect = lower value 0.811 | locus YER015W, strain faa2, stronger effect = lower value 0.899 | locus YFR010W, strain ubp6, stronger effect = lower value 0.831 | locus YGR229C, strain SMI1, stronger effect = lower value 0.612
0.614 (active) and 0.976 (inactive): locus YJL095W, strain BCK1, stronger effect = lower value
inactive: locus YAL013W, strain DEP1, stronger effect = lower value 0.98 | locus YAL030W, strain snc1, stronger effect = lower value 0.964 | locus YBL061C, strain skt5, stronger effect = lower value 0.968 | locus YBR009C, strain hhf1, stronger effect = lower value 0.953 | locus YBR023C, strain chs3, stronger effect = lower value 0.936 | locus YBR171W, strain sec66, stronger effect = lower value 0.975 | locus YBR229C, strain ROT2, stronger effect = lower value 1.01 | locus YBR231C, strain swc5, stronger effect = lower value 0.948 | locus YBR279W, strain paf1, stronger effect = lower value 0.964 | locus YCL011C, strain gbp2, stronger effect = lower value 0.971 | locus YCL016C, strain dcc1, stronger effect = lower value 0.969 | locus YCL029C, strain bik1, stronger effect = lower value 1.03 | locus YCL061C, strain MRC1, stronger effect = lower value 0.978 | locus YCL069W, strain vba3, stronger effect = lower value 0.967 | locus YCR088W, strain abp1, stronger effect = lower value 0.994 | locus YDL005C, strain med2, stronger effect = lower value 0.999 | locus YDL035C, strain GPR1, stronger effect = lower value 0.917 | locus YDL040C, strain nat1, stronger effect = lower value 0.994 | locus YDL074C, strain BRE1, stronger effect = lower value 0.914 | locus YDL101C, strain DUN1, stronger effect = lower value 0.996 | locus YDL134C, strain PPH21, stronger effect = lower value 0.958 | locus YDL185W, strain tfp1, stronger effect = lower value 1.02 | locus YDL192W, strain arf1, stronger effect = lower value 0.988 | locus YDR001C, strain nth1, stronger effect = lower value 0.992 | locus YDR101C, strain arx1, stronger effect = lower value 0.999 | locus YDR137W, strain rgp1, stronger effect = lower value 0.916 | locus YDR150W, strain NUM1, stronger effect = lower value 0.997 | locus YDR159W, strain sac3, stronger effect = lower value 0.995 | locus YDR162C, strain NBP2, stronger effect = lower value 0.945 | locus YDR195W, strain ref2 1.01 | locus YDR297W, strain sur2, stronger effect = lower value 0.973 | locus YDR318W, strain mcm21, stronger effect = lower value 0.963 | locus YDR334W, strain swr1, stronger effect = lower value 0.997 | locus YDR335W, strain msn5, stronger effect = lower value 0.959 | locus YDR392W, strain spt3, stronger effect = lower value 1.03 | locus YDR502C, strain sam2, stronger effect = lower value 0.974 | locus YEL003W, strain gim4, stronger effect = lower value 0.924 | locus YEL037C, strain rad23, stronger effect = lower value 0.973 | locus YEL061C, strain CIN8 (second series), stronger effect = lower value 0.988 | locus YEL061C, strain CIN8, stronger effect = lower value 0.993 | locus YER016W, strain bim1, stronger effect = lower value 1 | locus YER110C, stronger effect = lower value 1.01 | locus YER111C, strain swi4, stronger effect = lower value 0.997 | locus YER155C, strain BEM2 (second series), stronger effect = lower value 0.934 | locus YER155C, strain BEM2, stronger effect = lower value 1.02 | locus YER167W, strain BCK2, stronger effect = lower value 0.985 | locus YGL078C, strain dbp3, stronger effect = lower value 1.01 | locus YGL086W, strain mad1, stronger effect = lower value 0.953 | locus YGL167C, strain pmr1, stronger effect = lower value 0.991 | locus YGL173C, strain kem1, stronger effect = lower value 0.919 | locus YGL227W, strain vid30, stronger effect = lower value 0.995 | locus YGL240W, strain doc1, stronger effect = lower value 0.945 | locus YGL248W, strain PDE1, stronger effect = lower value 0.957 | locus YGL253W, strain hxk2, stronger effect = lower value 0.96 | locus YGR078C, strain PAC10, stronger effect = lower value 0.921 | locus YGR135W, strain pre9, stronger effect = lower value 0.914 | locus YGR252W, strain gcn5, stronger effect = lower value 0.923 | locus YHR013C, strain ard1, stronger effect = lower value 0.963 | locus YHR027C, strain rpn1, stronger effect = lower value 0.941 | locus YHR079C, strain IRE1 (second series), stronger effect = lower value 1 | locus YHR079C, strain IRE1, stronger effect = lower value 0.981 | locus YHR094C, strain hxt1, stronger effect = lower value 1.02 | locus YHR129C, strain ARP1, stronger effect = lower value 1 | locus YHR142W, strain chs7, stronger effect = lower value 0.925 | locus YHR200W, strain rpn10, stronger effect = lower value 0.996 | locus YIL066C, strain RNR3, stronger effect = lower value 0.962 | locus YIL073C, strain SPO22, stronger effect = lower value 1.14 | locus YIL125W, strain kgd1, stronger effect = lower value 1.02 | locus YIR030C, strain dcg1, stronger effect = lower value 1 | locus YJL092W, strain hpr5, stronger effect = lower value 0.953 | locus YJL095W, strain BCK1 (second series), stronger effect = lower value 0.954 | locus YJL115W, strain asf1, stronger effect = lower value 0.979 | locus YJL129C, strain trk1, stronger effect = lower value 0.997 | locus YJL134W, strain LCB3, stronger effect = lower value 1 | locus YJL154C, strain vps35, stronger effect = lower value 0.986 | locus YJL164C, strain tpk1, stronger effect = lower value 0.953 | locus YJL166W, strain qcr8, stronger effect = lower value 0.943 | locus YJL168C, strain set2, stronger effect = lower value 1 | locus YJL187C, strain SWE1 (second series), stronger effect = lower value 0.923 | locus YJL187C, strain SWE1, stronger effect = lower value 0.978 | locus YJR043C, strain POL32, stronger effect = lower value 1.04 | locus YJR066W, strain TOR1, stronger effect = lower value 0.879
